In the library only some 1.1% were active in any assay of this set; here they are far more common.
RPL19A-GFP yeast = alters RPL19A-GFP fluorescence in TOR pathway yeast screen; S. cerevisiae RPL19A-GFP strain, flow cytometry, 3 h; hits give low values; percent response vs DMSO, % at 10 µM; 0.3% of 330,000 active; AID 2025;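 active = percent response vs DMSO below 50%; inconclusive = fewer than 70 events counted for the yeast strain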;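 note: median channel GFP fluorescence of the barcoded RPL19A-GFP strain; ratio of sample median GFP to plate DMSO average so 100% = DMSO; lower means less RPL19A-GFP as with rapamycin TOR inhibition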
CIT2-GFP yeast = modulators of TOR pathway CIT2-GFP in S. cerevisiae; S. cerevisiae CIT2-GFP strain, flow cytometry, 3 h; 100 means same as DMSO wells; GFP response vs DMSO, % at 10 µM; AID 2029; 0.065% of 320,000 active;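 active = GFP response relative to DMSO above a set limit, near the screen mean plus 3 SD, cut at about 150% in these data; inconclusive = Fewer than 70 cells measured for a yeast strain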;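 note: ratio of well median GFP fluorescence to mean of DMSO wells on the plate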
AGP1 TOR yeast = modulators of TOR pathway AGP1-GFP in S. cerevisiae; AID 2066; S. cerevisiae AGP1-GFP multiplex flow cytometry, 3 h; GFP as percent of DMSO wells; GFP response vs DMSO, % at 10 µM; 0.02% of 320,000 active;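 active = GFP response relative to DMSO above a set limit, near screen average plus 3 SD, cut at about 150% in these data; inconclusive = fewer than 70 cells counted for the yeast strain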;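 note: median GFP channel fluorescence of the gated AGP1 strain per well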
VLA-4 inh = inhibition in a human VLA-4 binding assay. P13612. VLA-4 expressing cells, ligand binding flow cytometry. inhibition, % (about 7 µM as worked out from the volumes in the protocol). 0.2% of 330,000 active; in the data active = inhibition above about 50%
Target sequence (P13612 whole entry, looked up): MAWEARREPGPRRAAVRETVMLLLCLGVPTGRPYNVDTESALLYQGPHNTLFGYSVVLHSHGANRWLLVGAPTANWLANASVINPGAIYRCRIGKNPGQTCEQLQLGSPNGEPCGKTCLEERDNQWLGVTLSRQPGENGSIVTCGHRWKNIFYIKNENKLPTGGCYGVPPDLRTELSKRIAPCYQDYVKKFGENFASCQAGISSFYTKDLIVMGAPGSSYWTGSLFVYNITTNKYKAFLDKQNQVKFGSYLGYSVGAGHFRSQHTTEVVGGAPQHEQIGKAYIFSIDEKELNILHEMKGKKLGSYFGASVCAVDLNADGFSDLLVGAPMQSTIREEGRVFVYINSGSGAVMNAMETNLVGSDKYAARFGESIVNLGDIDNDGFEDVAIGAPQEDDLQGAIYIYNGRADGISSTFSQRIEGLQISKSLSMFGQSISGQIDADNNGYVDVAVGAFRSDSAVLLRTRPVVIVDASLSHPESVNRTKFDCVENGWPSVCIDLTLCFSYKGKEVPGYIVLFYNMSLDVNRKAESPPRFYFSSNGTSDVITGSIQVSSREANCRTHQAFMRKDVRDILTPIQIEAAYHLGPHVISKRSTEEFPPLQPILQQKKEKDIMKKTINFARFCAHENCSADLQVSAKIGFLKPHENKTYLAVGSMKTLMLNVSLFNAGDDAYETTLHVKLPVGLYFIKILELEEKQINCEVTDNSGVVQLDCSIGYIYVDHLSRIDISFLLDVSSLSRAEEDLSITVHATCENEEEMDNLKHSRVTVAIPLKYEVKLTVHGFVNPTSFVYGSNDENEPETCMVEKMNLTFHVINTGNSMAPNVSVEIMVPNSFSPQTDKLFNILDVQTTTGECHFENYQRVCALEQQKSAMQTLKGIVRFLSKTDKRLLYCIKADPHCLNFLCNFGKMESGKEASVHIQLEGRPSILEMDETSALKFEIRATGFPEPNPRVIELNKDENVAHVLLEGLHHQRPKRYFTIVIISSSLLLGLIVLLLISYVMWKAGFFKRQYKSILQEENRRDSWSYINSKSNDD
MEP2 TOR yeast = modulators of TOR pathway MEP2-GFP in S. cerevisiae; S. cerevisiae MEP2-GFP strain, flow cytometry GFP, 3 h; 100% = DMSO control level; 0.51% of 330,000 active; GFP response vs DMSO, % at 10 µM;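 active = GFP response versus DMSO above a set limit, roughly screen mean plus 3 SD, cut at about 180% in these data; inconclusive = fewer than 70 cells counted for a yeast strain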;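 note: median GFP fluorescence of the barcode-gated MEP2-GFP cells per well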
LAP4-GFP MLPCN = modulators of TOR pathway LAP4-GFP in S. cerevisiae; S. cerevisiae LAP4-GFP multiplex, flow cytometry GFP, 3 h; median GFP as percent of DMSO wells; GFP response vs DMSO, % at 10 µM; 0.34% of 320,000 active; AID 2023;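 active = GFP response vs DMSO above a set limit, about the screen mean plus 3 SD, cut at about 150% in these data; inconclusive = under 70 cell events counted for the yeast strain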
Active calls of the source: *; ? = inconclusive; . = not tested or not shown; [ ] = remark or other dose.

SMILES | RPL19A-GFP yeast | CIT2-GFP yeast | AGP1 TOR yeast | VLA-4 inh | MEP2 TOR yeast | LAP4-GFP MLPCN
COc1ccc(CCNC(=O)CN(c2cc(C)cc(C)c2)S(=O)(=O)c2c(C)noc2C)cc1OC | 18.0*[may fluoresce violet] | ? | ? | 3.1 | 167.1 | 86.0
CN(C)S(=O)(=O)c1cc(NC(=O)CN2CCOCC2)ccc1Cl | 102.7 | 209.7* | 91.3 | -184.9 | 240.9* | 202.2*
O=C(CSc1nnc(CCCN2C(=O)c3cccc4cccc(c34)C2=O)n1-c1ccccc1)N1CCCCC1 | 21.6*[may fluoresce violet] | ? | ? | 12.2 | 248.2*[may fluoresce violet] | 66.9
CSCCC(NC(=O)c1ccccc1)C(=O)N1CC(C)OC(C)C1 (stereo not drawn) | 95.6 | 95.0 | 94.5 | 14.3 | 101.4 | 99.6
COc1cc2c(cc1OC)C(Cc1ccc(O)c(Oc3ccc(C[C@H]4c5cc(OC)c(OC)cc5CCN4C)cc3)c1)N(C)CC2 (stereo partly drawn) | 94.7 | 94.5 | 94.2 | -1.8 | 104.8 | 96.5
CC(=O)Nc1ccc(S(=O)(=O)Nc2cccc(-c3cn4c(n3)SCC4)c2)cc1 | 45.4*[may fluoresce violet] | ? | 14.7 | 10.6 | 130.3 | 66.4
O=C(COC(=O)c1ccc(Cl)cc1)NC1CCCCCC1 | 97.0 | 95.9 | 94.2 | -14.7 | 104.3 | 96.9
O=C(Nc1ccccc1Cl)c1ccc2nc(N3CCOCC3)sc2c1 | 99.0 | 94.1 | 100.0 | 10.5 | 102.3 | 103.3
Cc1ccc(CNC(=O)c2cn(C)c(=O)c3c2c2ccccc2n3C)o1 | 45.8*[may fluoresce violet] | ? | ? | -4.3 | 282.6*[may fluoresce violet] | 111.0
CCOc1ncccc1C(=O)OCC(=O)NCc1ccccc1 | 94.0 | 95.4 | 95.2 | -11.0 | 96.1 | 99.1
O=c1c2cnn(-c3ccccc3)c2ncn1Cc1ccccn1 | 101.2 | 107.4 | 100.9 | 14.8 | 104.4 | 100.6
Cc1nn(-c2ccccc2)c(Cl)c1/C=N/NC(=O)c1ccncc1 | 94.8 | . | . | -6.0 | 90.7 | .
CCN(CC)C(=O)c1sc(NC(=O)c2ccc3c(c2)OCO3)c(C#N)c1C | 65.8 | ? | 23.9 | -1.6 | 201.7*[may fluoresce violet] | 96.9
COc1cccc(C(=O)N/N=c2\sc3ccccc3n2C)c1 | 99.7 | 97.5 | 96.0 | 37.4 | 100.8 | 91.8
COC(=O)c1cc2n(n1)CCN(Cc1ccc(C)cc1)C2=O | 59.0 | ? | ? | -10.3 | 205.4*[may fluoresce violet] | 79.1
COc1cc(/C=C/C(=O)OCC(=O)Nc2oc(C)c3c(C)n[nH]c(=O)c23)ccc1OC(F)F | 96.7 | 106.8 | 104.9 | -18.8 | 95.6 | 99.8
CCOC(=O)c1cnn(-c2nc3c(C)cccc3s2)c1C | 53.7 | ? | . | 3.2 | 281.1*[may fluoresce violet] | 104.5
Cc1ccc(S(=O)(=O)NC(C(=O)N2CCOCCOCCOCC2)C(C)C)cc1 (stereo not drawn) | 14.2*[may fluoresce violet] | ? | ? | -1.6 | ? | ?
N#Cc1c(-c2cccnc2)c2c([nH]c1=O)-c1ccccc1OC2 | 41.6*[may fluoresce violet] | ? | ? | 0.2 | 413.1*[may fluoresce violet] | 95.7
CCc1ccccc1OCc1nnc(N)s1 | 79.2 | 84.2 | 104.8 | 4.9 | 106.3 | 183.3*
COc1ccnc(CS(=O)c2nc3cc(C(O)(F)F)ccc3[nH]2)c1OC (stereo not drawn) | 98.1 | 96.2 | 94.2 | -1.3 | 102.2 | 96.2
Cc1cccc2c1N(C)C(=O)C2=O | 99.3 | 99.3 | 102.7 | -7.6 | 101.0 | 103.4
CCC(C)(C)NC(=O)C(c1ccncc1)N(Cc1cccs1)C(=O)Cn1nnc2ccccc21 (stereo not drawn) | 31.4*[may fluoresce violet] | ? | ? | 5.9 | 253.2*[may fluoresce violet] | 73.5
Cc1ccc(OCC(=O)Nc2cccc(O)c2)cc1C | 43.7*[may fluoresce violet] | ? | ? | -3.8 | 220.9*[may fluoresce violet] | 93.2
CC(C)(C)C(=O)/C(=C/c1ccc(Cl)cc1)n1cncn1 | 116.3 | 116.9 | 107.6 | 4.6 | 109.6 | 109.4
SMILES | RPL19A-GFP yeast | CIT2-GFP yeast | AGP1 TOR yeast | VLA-4 inh | MEP2 TOR yeast | LAP4-GFP MLPCN
O=S(=O)(/N=C(/c1ccccc1)N1CCOCC1)c1ccc(F)cc1 | 36.6*[may fluoresce violet] | ? | ? | -3.0 | 231.5*[may fluoresce violet] | 79.3
Cc1ccc(-c2ccc(CCC(=O)O)o2)cc1 | 98.8 | 98.6 | 81.7 | -5.2 | 100.2 | 158.5*
NC(=O)COc1ccc(C(=O)NCC2(N3CCOCC3)CCCCC2)cc1 | 101.8 | 95.6 | 111.1 | 14.9 | 103.5 | 107.2
O=C(NC1CCCCCC1)c1ccc(OCC2CCCO2)cc1 (stereo not drawn) | 97.7 | 100.6 | 87.5 | -3.5 | 101.8 | 106.3
COc1ccc(CNC(=O)CCc2c(C)nc3ncnn3c2C)cc1 | 16.8*[may fluoresce violet] | ? | ? | 3.7 | 376.5*[may fluoresce violet] | 79.4
COc1ccc(C(=O)N2CCN(c3ccccc3)CC2)cc1S(=O)(=O)N1CCOCC1 | 24.2*[may fluoresce violet] | ? | ? | 30.0 | ? | 65.8
Cc1c(C)c2ccc(OCC(=O)NCCCn3ccnc3)cc2oc1=O | 48.4* | 90.5 | 16.4 | -0.2 | 137.6 | 84.0
CCOC(=O)CN1C(=O)CSc2ccc(S(=O)(=O)N3CCOCC3)cc21 | 33.1*[may fluoresce violet] | ? | ? | 45.8 | 274.6*[may fluoresce violet] | 49.9
COc1ccccc1/C=C(/NC(=O)c1ccccc1)C(=O)NCCN1CCOCC1 | 44.5*[may fluoresce violet] | ? | ? | 7.5 | 261.3*[may fluoresce violet] | 49.9
Cc1ccccc1/C=C/C(=O)c1ccc([N+](=O)[O-])o1 | 67.2 | ? | 16.0 | 12.5 | 165.5 | 222.4*[may fluoresce violet]
Cc1ccc(-c2csc3ncnc(SCC(=O)O)c23)cc1 | 50.9 | ? | ? | -3.8 | 186.2*[may fluoresce violet] | 59.5
COc1ccc(NC(=O)c2ccco2)c([N+](=O)[O-])c1 | 103.0 | 93.3 | 92.4 | -3.9 | 93.9 | 86.3
COc1ccccc1CNC(=O)CN(C)CC(=O)Nc1ccc(F)c(F)c1F | 108.5 | 82.8 | 77.5 | 7.1 | 103.6 | 79.6
Cc1csc(Nc2ccccc2C(F)(F)F)n1 | . | 102.3 | 24.4 | -3.7 | 229.9* | 103.0
O=C(Nc1ccc(Nc2ccccc2)cc1)C(Cl)Cl | 97.6 | 73.8 | 86.8 | 11.7 | 86.9 | 108.9
COc1ccccc1CNc1nc(S(=O)(=O)c2ccccc2)c(Cl)s1 | 103.4 | 100.1 | 100.2 | 11.8 | 192.3* | 113.1
Cc1nc(SCC(=O)Nc2ccc3c(c2)OCCO3)nc(C)c1C | 96.8 | 105.5 | 119.4 | -35.3 | 95.6 | 109.3
O=C(NC1CCC(O)CC1)c1cccc2cccnc12 (stereo not drawn) | 104.1 | 107.5 | 105.3 | 5.7 | 112.6 | 100.9
Cc1cccc(SCC(=O)Nc2ccc3c(c2)OCCO3)c1 | 96.1 | 174.4*[may fluoresce green] | 122.3 | -9.4 | 109.4 | 111.3
COc1ccc(S(=O)(=O)Nc2ccc3c(c2)C(=O)N([C@H](C)CO)C[C@H](C)[C@@H](CN(C)S(=O)(=O)c2ccc(F)cc2)O3)cc1 | . | . | . | 7.9 | . | .
CCSc1nnc(Cc2cc(=O)[nH]c(=O)[nH]2)n1-c1ccc(Cl)cc1 | 101.3 | 103.7 | 100.9 | -9.6 | 98.9 | 98.3

Compound activity (PubChem)
